Bioassay records from PubChem.
Mcl-1 Bim block: disrupts Bim peptide binding to human Mcl-1; inhibition, % at 10 µM; Bead-based flow cytometry, Bim peptide-Mcl-1 binding; actives 0.1% (n = 190,000); Q07820; AID 1009; in the data active means inhibition above about 40%
eIF4E 4G PPI: blocks eIF4E binding to eIF4G; P63073+Q04637; TR-FRET eIF4E-eIF4GI(517-606) binding, 2 h; inhibition, % at 21.7 µM; actives 0.37% (n = 220,000); AID 782;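 active means inhibition above about 30%, limit read from the data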
Target sequence (P63073 whole entry, looked up): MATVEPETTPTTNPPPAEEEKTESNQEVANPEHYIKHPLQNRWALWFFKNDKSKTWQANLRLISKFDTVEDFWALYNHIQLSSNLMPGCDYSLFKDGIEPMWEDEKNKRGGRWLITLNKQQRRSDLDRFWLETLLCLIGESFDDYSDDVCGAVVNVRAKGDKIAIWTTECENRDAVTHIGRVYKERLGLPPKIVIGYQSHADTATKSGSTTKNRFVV
Target sequence (Q04637 whole entry, looked up): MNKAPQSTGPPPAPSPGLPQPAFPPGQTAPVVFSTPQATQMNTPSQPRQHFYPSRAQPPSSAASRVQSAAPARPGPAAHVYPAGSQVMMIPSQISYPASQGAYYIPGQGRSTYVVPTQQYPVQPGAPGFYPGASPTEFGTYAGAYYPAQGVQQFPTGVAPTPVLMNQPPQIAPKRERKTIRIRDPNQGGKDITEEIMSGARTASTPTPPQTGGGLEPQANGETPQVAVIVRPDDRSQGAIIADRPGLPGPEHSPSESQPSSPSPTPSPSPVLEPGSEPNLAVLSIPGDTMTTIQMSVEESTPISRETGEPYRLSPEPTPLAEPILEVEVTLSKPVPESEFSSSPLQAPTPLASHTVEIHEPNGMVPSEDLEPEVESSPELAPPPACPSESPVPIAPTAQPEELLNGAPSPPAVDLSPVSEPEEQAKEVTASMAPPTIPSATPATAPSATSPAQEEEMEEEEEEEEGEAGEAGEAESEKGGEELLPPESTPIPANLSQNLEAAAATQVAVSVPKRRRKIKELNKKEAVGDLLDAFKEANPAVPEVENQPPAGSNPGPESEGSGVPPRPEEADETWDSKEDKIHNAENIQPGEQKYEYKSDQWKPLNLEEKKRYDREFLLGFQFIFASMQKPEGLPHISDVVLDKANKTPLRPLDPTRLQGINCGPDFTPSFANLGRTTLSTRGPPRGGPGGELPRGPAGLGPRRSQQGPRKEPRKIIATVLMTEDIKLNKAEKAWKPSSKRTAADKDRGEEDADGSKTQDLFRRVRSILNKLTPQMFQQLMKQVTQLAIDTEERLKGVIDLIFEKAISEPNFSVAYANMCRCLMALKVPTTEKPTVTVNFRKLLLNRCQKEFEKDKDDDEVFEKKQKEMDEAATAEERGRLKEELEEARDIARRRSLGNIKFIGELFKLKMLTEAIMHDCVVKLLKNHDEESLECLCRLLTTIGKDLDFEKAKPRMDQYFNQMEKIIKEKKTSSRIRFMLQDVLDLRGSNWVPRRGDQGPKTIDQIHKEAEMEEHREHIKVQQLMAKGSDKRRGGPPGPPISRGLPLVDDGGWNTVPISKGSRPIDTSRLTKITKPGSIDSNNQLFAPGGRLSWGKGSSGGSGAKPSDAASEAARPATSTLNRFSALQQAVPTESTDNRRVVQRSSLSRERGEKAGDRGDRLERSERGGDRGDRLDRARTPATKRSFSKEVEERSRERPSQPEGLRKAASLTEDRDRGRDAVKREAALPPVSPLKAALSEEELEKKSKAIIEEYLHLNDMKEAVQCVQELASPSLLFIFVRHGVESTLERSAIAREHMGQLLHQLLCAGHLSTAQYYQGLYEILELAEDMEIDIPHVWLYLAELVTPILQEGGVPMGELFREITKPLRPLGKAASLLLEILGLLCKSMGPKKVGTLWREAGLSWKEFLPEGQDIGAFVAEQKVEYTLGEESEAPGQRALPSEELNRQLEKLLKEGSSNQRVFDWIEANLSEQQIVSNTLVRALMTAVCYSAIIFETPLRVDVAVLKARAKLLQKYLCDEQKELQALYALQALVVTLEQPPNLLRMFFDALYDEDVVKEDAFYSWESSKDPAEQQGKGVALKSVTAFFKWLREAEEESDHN
Mcl1-Bid inh: Mcl-1/Bid interaction inhibition; Q07820; TR-FRET Mcl-1/Bid-Dy647 peptide binding, 1536-well; inhibition, % at 21.7 µM; actives 0.97% (n = 220,000);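 active means compounds that cut the binding signal by more than half at the single screening dose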;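 further: His-tagged Mcl-1 with europium anti-His antibody binding Bid BH3 peptide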
MCL1-BIM inh: MCL1-BIM-BH3 interaction inhibition (human). inhibition, % at 10.9 µM. GST-MCL1 / FITC-Bim-BH3 fluorescence polarization. actives 0.68% (n = 320,000). Q07820;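 active means inhibition above the mean inhibition of all tested compounds plus 3 SD, set per campaign, cut at about 40% in these data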;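 further: higher means more loss of mP so more displacement of Bim peptide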
Mcl1 Noxa PPI: disrupts binding of human Mcl-1 to Noxa peptide. TR-FRET Mcl-1/Noxa peptide binding, 2 h. inhibition, % at 21.7 µM. actives 1.5% (n = 220,000). Q07820;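 active means compounds that cut the protein-peptide binding signal by more than 50% relative to plate controls in a single-dose test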;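 further: His-tagged Mcl-1 with rhodamine Noxa BH3 peptide and terbium anti-His antibody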
14-3-3 Bad PPI: disrupts binding of bovine 14-3-3 zeta to phospho-Bad peptide; P63103; TR-FRET 14-3-3zeta/Dy647-pBad peptide displacement, 1 h; inhibition, % at 21.7 µM; actives 0.71% (n = 220,000); AID 781;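 active means inhibition above about 70%, limit read from the data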
Large screens that a line does not name were inactive; [ ] = another dose, or the depositor's remark. Compounds with a hit are over-represented: about 2.6% of the library has one in this group of screens.

COc1cccc(-c2ccc(NC(=O)C3CCCN(Cc4nccn4C)C3)cc2)c1 (configuration not stated)	none (no result: Mcl-1 Bim block, eIF4E 4G PPI, Mcl1-Bid inh, Mcl1 Noxa PPI, 14-3-3 Bad PPI)
Cc1cc(C(=O)OCC(=O)NC(C)C)c2ccccc2n1	none (no result: Mcl-1 Bim block)
CCN(CC)C(=O)c1sc(NC(=O)c2cc(-c3ccc(C)s3)nc3ccccc23)c(C(=O)OC)c1C	Mcl1 Noxa PPI 61
CC1=C/C(=C(/c2ccc(O)c(C)c2)c2ccccc2S(=O)(=O)O)C=CC1=O	none (no result: Mcl-1 Bim block, eIF4E 4G PPI, Mcl1-Bid inh, Mcl1 Noxa PPI, 14-3-3 Bad PPI)
COC(=O)c1ccc(CSc2nc3ccccc3s2)o1	none
CN(C)c1ccc(N=c2sc3ccccc3n2C)cc1	eIF4E 4G PPI 38[fluorescence artefact?], Mcl1 Noxa PPI 101
O=C(COc1cccc(F)c1)Nc1nc(-c2cccnc2)cs1	none (no result: Mcl-1 Bim block, eIF4E 4G PPI, Mcl1-Bid inh, Mcl1 Noxa PPI, 14-3-3 Bad PPI)
COc1ccc2[nH]c3c(=O)n(Cc4ccc(C(=O)N5CCC(C(N)=O)CC5)cc4)c(=S)[nH]c3c2c1	Mcl1 Noxa PPI 61.2
N#CC(C(=O)Nc1ccc(Cl)c(Cl)c1)=C1Nc2ccccc2N1	Mcl1-Bid inh 52.5, Mcl1 Noxa PPI 72.7
COc1ccc2[nH]c(=O)c(CN(CCN3CCCC3)C(=O)Nc3ccccc3Cl)cc2c1	eIF4E 4G PPI 58
CN(C)CCN(Cc1ccc(Cl)cc1)c1ccccn1	Mcl1 Noxa PPI 60.5
CC1CCC2C(=O)N(c3ccc(C(=O)Oc4cccc5cccnc45)cc3)C(=O)C2C1 (configuration not stated)	none
Cc1ccc(CNC(=O)C(C)OC(=O)c2cccs2)cc1 (configuration not stated)	none
CCC1=NN2C(=N)/C(=C\c3cccn3-c3ccc(Br)cc3)C(=O)N=C2S1	14-3-3 Bad PPI 79 (no result: MCL1-BIM inh)
O=S(=O)(c1ccc(Oc2ccc(-c3nnco3)cc2)nc1)N1CCC(Cc2ccccc2)CC1	Mcl1-Bid inh 59.2
CC1=C(SCCC#N)S/C(=C2\SC(C)=C(SCCC#N)S2)S1	Mcl1-Bid inh 96.1, Mcl1 Noxa PPI 74.4
COc1ccc(OC)c(S(=O)(=O)NC2CC(=O)N(c3cccc(F)c3)C2)c1 (configuration not stated)	none (no result: Mcl-1 Bim block, eIF4E 4G PPI, Mcl1-Bid inh, Mcl1 Noxa PPI, 14-3-3 Bad PPI)
OCCN1CCN(CCCN2c3ccccc3Sc3ccc(Cl)cc32)CC1	none
Cc1cc(C)cc(N(C(C)C(=O)N2CCOCC2)S(C)(=O)=O)c1 (configuration not stated)	Mcl1-Bid inh 53
N#Cc1nc(-c2cccs2)oc1NCc1ccc2c(c1)OCO2	none
Cc1ccc(NC(=O)/C(CN(C)C)=N\O)cc1	14-3-3 Bad PPI 93[fluorescence artefact?]
CC(NC(=O)c1cc2c(s1)CS(=O)(=O)C2)c1ccccc1 (configuration not stated)	none (no result: Mcl-1 Bim block, eIF4E 4G PPI, Mcl1-Bid inh, Mcl1 Noxa PPI, 14-3-3 Bad PPI)
CCCCOc1ccccc1C1NC(=O)CCC1[N+](=O)[O-] (configuration not stated)	none (no result: Mcl-1 Bim block, eIF4E 4G PPI, Mcl1-Bid inh, Mcl1 Noxa PPI, 14-3-3 Bad PPI)
COc1ccc(NC(=O)c2ccccc2NS(=O)(=O)c2ccc(C)cc2)c([N+](=O)[O-])c1	none
Nc1ccccc1-c1nnc(SCc2ccccc2F)[nH]c1=O	eIF4E 4G PPI 33[fluorescence artefact?]
COc1ccc(N)cc1-n1c(C)ccc1C	MCL1-BIM inh 46
Cc1ccc(N(CC(N)=O)C2SC(=O)N(C)C2=O)cc1 (configuration not stated)	14-3-3 Bad PPI 80
O=C(N/N=C/c1ccccn1)NC12CC3CC(CC(C3)C1)C2	none (no result: Mcl-1 Bim block)
O=C(Cc1cccs1)Nc1ccc(-c2nnn(CC(=O)N3CCOCC3)n2)cc1	Mcl1 Noxa PPI 56
O=C1c2c(O)cc(O)cc2O[C@@]12c1c(cc(O)c3c1O[C@H](c1ccc(O)cc1)[C@@H](O)C3)O[C@@H]2c1ccc(O)cc1	Mcl1 Noxa PPI 66.4
CCN(CC)c1ccc(/C=C(\C#N)C(=O)c2ccc(Br)cc2)cc1	MCL1-BIM inh 45 (no result: Mcl-1 Bim block)
O=C(Nc1cccc(NC(=O)c2cccs2)c1)c1ccc2c(c1)OCCO2	none
CN(C)c1ccc(P(=O)(OCc2ccccc2)C(O)c2ccccc2)cc1 (configuration not stated)	none (no result: Mcl-1 Bim block)
CC(NC(=O)COc1ccc(Br)cc1)C1CCCO1 (configuration not stated)	none (no result: Mcl-1 Bim block, eIF4E 4G PPI, Mcl1-Bid inh, Mcl1 Noxa PPI, 14-3-3 Bad PPI)
COC(=O)c1cc2sc(Cl)cc2n1CC(=O)Nc1cccc(SC)c1	Mcl1-Bid inh 96
COc1ccccc1NC(=O)c1cn(C)c(=O)c2cc(OC)c(OC)cc12	Mcl1-Bid inh 84.2
COc1ccc(-c2ccc(C#N)c(SCC(=O)Nc3sc4c(c3C#N)CCC4)n2)cc1	none
O=C(c1ccc([N+](=O)[O-])s1)N1CCN(c2ccc(C(F)(F)F)cn2)CC1	none (no result: Mcl-1 Bim block, eIF4E 4G PPI, Mcl1-Bid inh, Mcl1 Noxa PPI, 14-3-3 Bad PPI)
Cc1cccc(NC(=O)CN2C(=O)N/C(=C/c3cc(C)n(-c4ccncc4)c3C)C2=O)c1	Mcl1-Bid inh 81
CC(=O)c1ccc(Oc2ccc(C(C)=O)cc2)cc1	Mcl1-Bid inh 99
O=C(NCC(c1ccco1)N1CCCC1)c1ccc(Cl)c(S(=O)(=O)N2CCc3ccccc32)c1 (configuration not stated)	none (no result: Mcl-1 Bim block, eIF4E 4G PPI, Mcl1-Bid inh, Mcl1 Noxa PPI, 14-3-3 Bad PPI)
CCOc1nc(Nc2ccc(OC)cc2OC)nc(OCC)n1	none (no result: Mcl-1 Bim block, eIF4E 4G PPI, Mcl1-Bid inh, Mcl1 Noxa PPI, 14-3-3 Bad PPI)
Cc1cccc(OCC(=O)Nc2ccc(N3CCCC3)cc2)c1C	Mcl1 Noxa PPI 62
O=C(Nc1ccc(OC(F)(F)F)cc1)C1CCCN(S(=O)(=O)c2cccnc2)C1 (configuration not stated)	14-3-3 Bad PPI 82
Cc1cccc(/N=C/c2sc3ccccc3c2O)n1	Mcl1 Noxa PPI 82.3 (no result: Mcl-1 Bim block)
Cc1c(C)c2ccc(OC(C)C(=O)NCCCN3CCOCC3)c(C)c2oc1=O (configuration not stated)	none (no result: Mcl-1 Bim block, eIF4E 4G PPI, Mcl1-Bid inh, Mcl1 Noxa PPI, 14-3-3 Bad PPI)
Cc1ccc(CSc2nnc([C@@H]3CCCN3C(=O)OC(C)(C)C)o2)cc1	none (no result: Mcl-1 Bim block)
COc1ccc(C(=O)NC(=S)Nc2ccc(Cc3ccncc3)cc2)cc1	14-3-3 Bad PPI 80.7
